# Measurements: ChEMBL document CHEMBL4513216, “Probing the Open Global Health Chemical Diversity Library for Multistage-Active Starting Points for Next-Generation Antimalarials” (ACS Infect Dis, 2020)
# The whole screen tested about 69,000 compounds, of which about 8,600 (12%) showed an effect of 50% or more. For the sample, strong results were picked, then their nearest neighbours and some compounds at random.
# System: Plasmodium berghei
# Test: Screen against P. berghei liver stage (PbLuc), transformed with Luciferase, at 10uM
# Assay type: functional, HepG2
# Settings: tested at 10 uM
row,SMILES,INHIBITION [%]
1,N#Cc1ccc(N2CCCN(CCCn3cncn3)CC2)cc1,9.87
2,Cn1cccc1C(=O)N1CCC2(CC1)COC(COc1ccccn1)C2 (stereo not given),-8.19
3,CN(Cc1ccc(C#N)cc1)Cn1nccc1-c1cccnc1,50.5
4,CN(C)C(=O)C1SCCc2ccccc21 (stereo not given),38.9
5,Cn1ncc2c(NCCOCc3ccccc3)nc(C3CCCC3)nc21,71.2
6,Cc1c(Br)cccc1S(=O)(=O)NCc1ccnn1C,37.1
7,Cc1cc(NC(=O)CN(CC2CCOC2)C2CC2)no1 (stereo not given),21.5
8,c1cncc(CNC2CCc3ncnn3C2)c1 (stereo not given),33.3
9,Cn1ccc(C2CCCCN2C(=O)c2cccc(Cn3cccn3)c2)n1 (stereo not given),15
10,O=C(CO)N1CCCC(N2CCN(c3ccccc3F)CC2)C1 (stereo not given),65.6
11,COC(=O)N1CCc2ccccc2C1C(=O)NCc1nc(C)no1 (stereo not given),43.4
12,O=C(C1CCC2(CCN(c3nncs3)CC2)CO1)N1CCCC1 (stereo not given),57.1
13,Cc1cc2c(=O)n3c(nc2s1)CCN(Cc1cncn1C)CC3,5.11
14,CCCN(CC(=O)N1CCNCC1)C(=O)c1cccc(Cl)c1,13.5
15,COc1ccc(CC(=O)N2CC(=O)NCC(C)(C)C2)cc1,60.1
16,CCC(C)(N)c1nc(C(C)C)cc(=O)[nH]1 (stereo not given),-4.35
17,CCn1cc(S(=O)(=O)NCc2ccnc(-n3ccnc3)c2)cn1,-0.85
18,COc1ccccc1C1(C(=O)N2CCCC(c3cc(C)[nH]n3)C2)CC1 (stereo not given),-14.6
19,CC(C)c1ncncc1C(=O)NCCN1CCCC1,29
20,CCS(=O)(=O)N1CC[C@H]2OCC[C@@]2(c2nnc(C)o2)C1,34.6
21,N[C@H]1CN(S(=O)(=O)c2ccccc2)C[C@@H]1C1CC1,58.3
22,CCC(CC)(CNC(=O)NC1CCCC1(C)C)S(C)(=O)=O (stereo not given),2.49
23,O=C(c1ccc2ccc(N3CCN(CC4CC4)CC3)n2c1)N1CCCO1,40.8
24,CS(=O)(=O)NCC1OCCc2cn(CC3CC3)nc21 (stereo not given),44.2
25,Cc1cccc2c1C(=O)NC(c1cnc(C3CCC3)s1)N2 (stereo not given),-91.5
26,CN(C)C1CCC2(CCN(Cc3cccnc3)CC2)c2ccccc21 (stereo not given),50.4
27,Cc1ccc(C(C(=O)NCc2n[nH]c(N)n2)N(C)C)cc1 (stereo not given),19.5

row,SMILES,INHIBITION [%]
1,CCC1CN(CC(=O)NCCOC)CCO1 (stereo not given),-22.3
2,CC(C)N(C)Cc1nnc2n1CCCN(S(=O)(=O)C1CC1)C2,36.4
3,c1ccc2c(c1)CC(Cc1cc(N3CCCC3)cnn1)CO2 (stereo not given),13
4,CN1CCN(S(=O)(=O)c2cccc(S(=O)(=O)C3CCS(=O)(=O)C3)c2)CC1 (stereo not given),46.7
5,Cc1cccc(CN2CCC3(CC2)NC(=O)C[C@H]3c2cnn(C)c2)n1,1.61
6,CC(C)c1noc(C(C)N2CCN(Cc3nnc(C4CC4)o3)CC2)n1 (stereo not given),0.914
7,Cn1c(N2CCOCC2)nc2cc(C(=O)NCc3cccnc3)ccc21,48.2
8,CCS(=O)(=O)N1CCC2(CCCN(Cc3ccc(F)c(F)c3)C2=O)C1 (stereo not given),39.4
9,Cc1cnc(C)c(N2CCCC(C/C=C/c3ccccc3)(C(=O)O)C2)n1 (stereo not given),27.9
10,COCCN1C(=O)[C@@H]2CC[C@H]1CN(c1nccc(C)n1)C2,-39.2
11,Cc1nccn1-c1cccc(C2CCCN2)n1 (stereo not given),-2.09
12,CC(C)N(CC(N)=O)Cc1csc(COc2ccc(F)cc2)n1,81.5
13,CCn1nc(C)c(-c2cncn2Cc2ccccc2CN(C)C)c1C,34.1
14,COc1ccc(CN2CCCN(c3cc(C(N)=O)ccn3)CC2)cc1,-18.7
15,Cc1cc(CN(C)C(=O)c2ccc(F)c(C(F)(F)F)c2)no1,23.5
16,CN(C)S(=O)(=O)N1CCCCCC1c1cc(-c2ccc(F)cc2)no1 (stereo not given),38.4
17,Cc1ccc(CN(CCCn2ccnc2)Cc2ccccc2O)s1,54.4
18,CC1c2ncc(CNC(=O)C3CC3)n2CCN1Cc1nccs1 (stereo not given),-4.32
19,COc1ccc(F)c(-c2ccnc(N)c2)c1,1.95
20,CCC(C(=O)NCCc1coc(-c2ccc(C)cc2)n1)N(C)C (stereo not given),10.5
21,CC(=O)N1CC[C@H]2OCC[C@@H](C(=O)NCc3ccco3)[C@H]2C1,35.7
22,COC1CCCN(Cc2cc(O)c3cc(C)cc(C)c3n2)C1 (stereo not given),61.2
23,Cc1ccccc1CSc1nc(N)cc(N2CCCC(C(N)=O)C2)n1 (stereo not given),41.3
24,O=c1cc(-c2ccc(F)cc2)nc2n1CCCCC2,7.25
25,COCCN1CCC2(CC1)CC(NC(=O)C(C)C)c1ccccc1O2 (stereo not given),55.5
26,c1ccc(-c2nc(CN3CCc4c(ncn4C4CC4)C3)cs2)cc1,34.1
27,CC[C@@H](C)[C@H](NC(=O)CCn1cc(C(C)=O)c2ccccc21)C(=O)O,-27

row,SMILES,INHIBITION [%]
1,COc1cc(CNC(C)c2nnc3n2CCC3)cc(OC)c1 (stereo not given),37.8
2,Fc1ccc(C2CN(c3ncnc4[nH]ncc34)CCO2)cc1 (stereo not given),40.8
3,Cc1nc(C(=O)N2CCCC(c3ccc4sc(N)nc4n3)C2)co1 (stereo not given),5.56
4,O=C(CC1CC1)N1CCC2(CCCN(CCOc3ccccc3)C2)C1 (stereo not given),27.2
5,O=C(N1CCOCC1)N1CCc2[nH]nc(COc3cccc(Cl)c3)c2C1,67.5
6,Fc1ccc(OCCCN2CCOC(Cn3cncn3)C2)cc1 (stereo not given),19.4
7,Cc1ccc(OCC2CCCN(c3nc(CO)cs3)C2)cc1 (stereo not given),34.4
8,Cn1nc(C(=O)N2CCOCC2)cc1C(=O)Nc1cc(Cl)cc(Cl)c1,45.9
9,CC(C)[C@@H](CO)Nc1cc(-c2cn[nH]c2)ncn1,56
10,Cc1cc(N2CCC(Cc3cnccn3)C2)ncn1 (stereo not given),2.55
11,CC(c1nc(-c2cccnc2)no1)N(C)CCCOc1ccccc1 (stereo not given),18.5
12,Cc1ccc(CN2CCOC3(CCN(C(=O)N4CCCC4)CC3)C2)cc1,15.7
13,COCCN1CC[C@@H]2OC(COCC(=O)N3CCCC3)CC[C@@H]21 (stereo not given in full),-36
14,O=C(Cc1ccc(F)cc1)N1CCCC(c2n[nH]c3nccnc23)C1 (stereo not given),23.2
15,O=S(=O)(CCO)CCc1ccccc1Cl,25.2
16,O=C(CCCn1nnc(-c2ccc(F)cc2)n1)N1CCOCC(CO)C1 (stereo not given),52
17,CCN(Cc1cccc2c1OCO2)C(=O)Nc1ccncc1,46.5
18,OC1(Cn2ccc3ncccc32)CCN(Cc2ccccn2)CC1,50.6
19,CC(C)c1nc(CN(C)C(=O)CCc2ccc3c(c2)OCO3)cs1,19.4
20,O=S(=O)(CCCNC1CCc2ncnn2C1)c1ccccc1 (stereo not given),31.3
21,COc1ccc(OC)c(CN2CCc3nc4ccsc4c(=O)n3CC2)c1,14.7
22,CC(C)C(=O)N1CC[C@H]2N(C)CC[C@@]2(C(=O)Nc2cccnc2)CC1,-22.2
23,CCCn1ccnc1CN1CC[C@@H](NC(=O)c2cccnc2)[C@H](O)C1,12.9
24,O=C(O)c1ccc(=O)n(CC(c2ccc(F)cc2)N2CCCCCC2)c1 (stereo not given),14.65
25,COCCN1CCN(CC(O)c2ccc(OC(F)(F)F)cc2)CC1 (stereo not given),-24.2
26,Cc1cnn(-c2cccc(N3CCCCC3)n2)c1,39.3
27,O=C(c1ccsc1)N1C[C@@H]2C[C@@H](c3nnc(C4CC4)o3)O[C@@H]2C1,-31.6

row,SMILES,INHIBITION [%]
1,Cc1nc(CN2CCCC(Nc3ncnc4c3CCC4)C2)no1 (stereo not given),85.1
2,Cc1ccc(NC(=O)N(C)Cc2cnn(C)c2)cc1OCC(F)F,52.7
3,CCN(CC)CC1CN(Cc2ccco2)Cc2nccn2C1 (stereo not given),-33.9
4,CS(=O)(=O)N1CCN(Cc2ccc(F)cc2Br)CC1,35.4
5,COCc1cnc2n1CCN(C(=O)c1ccc3ccccc3n1)C2C (stereo not given),61.1
6,CC1(CO)COC(Cc2ccc(Cl)cc2)=N1 (stereo not given),0.29
7,NC(=O)CN1CCOCC(Cc2ccccc2Cl)C1 (stereo not given),11.1
8,CN(Cc1nnc(C2CC2)o1)C1CCN(CCc2cccs2)C1 (stereo not given),56.7
9,COc1cc(CNCc2c(C)nn(C)c2N(C)C)ccc1OCCO,21.6
10,CS(=O)(=O)N1CCC(NC(=O)COc2ccc3ccccc3c2)CC1,33.3
11,FCCOc1cccc(NCc2c[nH]nc2-c2cccnc2)c1,34.6
12,COCCN1CC2(CCCN(c3ncc(Cl)cc3F)C2)CCC1=O (stereo not given),78.5
13,COc1ccccc1OCC(=O)NS(=O)(=O)c1ccc(C)s1,25.1
14,O=C1C[C@H]2[C@H](CCN2C(=O)c2cc[nH]n2)N1Cc1cccnc1,40.8
15,Cc1nn(C)c(C)c1OCC(=O)NCC(O)c1ccsc1 (stereo not given),29.7
16,CCn1nc(CC(C)C)cc1C(=O)N1CC[C@@H](O)C1,26.8
17,CC(C)=CCN1C(=O)[C@@H]2CC[C@H]1CN(C(=O)CCc1nnc(Cl)[nH]1)C2,-15.3
18,Cn1nnc2cc(C(=O)N3CCC(Nc4cccnn4)CC3)ccc21,10
19,O=C(c1ccc(Cl)cc1)N1CCC(N2CCOC2=O)CC1,41.6
20,O=C(NCC1CCS(=O)(=O)C1)N(Cc1ccccn1)C1CC1 (stereo not given),4.1
21,CCCn1ncc(C(=O)NC2CCN(C3CCOCC3)CC2)c1C,59.3
22,COc1ccc(CN(Cc2ccco2)Cc2[nH]cnc2C)c(OC)c1,20.6
23,CN(C)CC(C)(C)Cn1cnc(-c2ccccc2)c1-c1ncc[nH]1,18.8
24,OC(CNCc1nnc2ccccn12)c1ccc2c(c1)OCO2 (stereo not given),-10.8
